Assay results taken from PubChem BioAssay AID624255 (Broad Institute, 2012).
Several values for one entry are separate records, joined by “and”; a condition that tells them apart may be missing. Equal entries are not always repeated. In all, about 77,000 compounds went through this assay and about 4,600 (6%) were called active. Not shown: some 1% with an inconclusive outcome. For the sample, actives were picked, then their nearest neighbours and some compounds at random. Values without a mark were called inactive.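 The calls were made as follows: active = mean inhibition above about 93%, with at least 55% of replicates each passing it (limit read from the data, passing the limit was not always enough); inconclusive = only one of those two conditions holds; inactive = neither condition holds.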

Assay: T. cruzi intracellular proliferation inhibitors, primary screen, cell-based, beta-gal Tulahuen parasites, NIH3T3 host, luminescence (AID 624255)
Details: T. cruzi beta-gal in NIH3T3, GalScreen luminescence, 90 h; at 8.34 µM; stronger effect = higher value

Row | SMILES | inhibition
1 | C[C@H](CO)N1C[C@H](C)[C@@H](CN(C)C(=O)Nc2ccc3c(c2)OCO3)OCCCC[C@H](C)Oc2ccc(NC(=O)Nc3ccc(F)cc3)cc2C1=O | -31.4%
2 | O=C([C@H]1[C@H](CO)[C@H]2Cn3c(ccc(C4=CCCC4)c3=O)[C@@H]1N2C(=O)c1ccncc1)N1CCCCC1 | 34.7%
3 | Cc1noc(C)c1NC(=O)Nc1ccc2c(c1)C(=O)N([C@H](C)CO)C[C@@H](C)[C@H](CN(C)C(=O)Nc1cccc3ccccc13)OCCCC[C@@H](C)O2 | 80.3%
4 | C[C@@H]1CN([C@@H](C)CO)S(=O)(=O)c2ccc(C#CCC3CCCC3)cc2O[C@H]1CN(C)C(=O)CC1CC1 | 116% (active)
5 | CC(C)C#Cc1ccc([C@H]2[C@H](CO)N3CCCCN(C(=O)NC(C)C)C[C@@H]23)cc1 | 104% (active)
6 | CCCC#Cc1ccc2c(c1)O[C@@H](CN(C)C(=O)c1ccccc1F)[C@H](C)CN([C@H](C)CO)S2(=O)=O | 97.6% (active)
7 | COCC(=O)N(C)C[C@H]1Oc2ncc(-c3cccc(OC)c3)cc2C(=O)N([C@H](C)CO)C[C@H]1C | -6.11%
8 | Cc1cccc(S(=O)(=O)N2C[C@H]3[C@@H](c4ccccc42)[C@H](CO)N3Cc2ccc3c(c2)OCO3)c1 | 72.7%
9 | O=C(C[C@@H]1C[C@H]2c3cc(NC(=O)Nc4ccccc4)ccc3O[C@H]2[C@@H](CO)O1)NCc1cccnc1 | -4.79%
10 | C[C@@H]1CN([C@@H](C)CO)C(=O)c2cc(C#CC(C)(C)O)cnc2O[C@@H]1CN(C)C(=O)C1CCOCC1 | -1.59%
11 | CS(=O)(=O)N1CCCCN2[C@H](CO)[C@H](c3ccc(-c4cccc(C#N)c4)cc3)[C@H]2C1 | 74.2%
12 | CC(C)(C)[S@@](=O)N1Cc2cc(C(=O)NCc3ccc4c(c3)OCO4)nc(-c3cccc(-c4ccccc4)c3)c2[C@H]1CCO | 99.7% (active)
13 | O=C(CN1CCOCC1)N1CCCCN2[C@H](C1)[C@H](c1ccc(-c3ccccc3F)cc1)[C@@H]2CO | 26.1%
14 | CC(C)NC(=O)Nc1ccc2c(c1)C(=O)N(C)[C@@H]1CC[C@H](CC(=O)NCC3CCCCC3)O[C@@H]1CO2 | -5.5%
15 | Cc1ccc(S(=O)(=O)Nc2ccc3c(c2)C(=O)N([C@@H](C)CO)C[C@@H](C)[C@H](CN(C)Cc2ccc(C(F)(F)F)cc2)O3)cc1 | 42.1%
16 | CCC(=O)N1CCCCN2[C@H](C1)[C@@H](c1ccc(/C=C/c3ccccc3)cc1)[C@@H]2CO | 105% (active)
17 | C[C@H](CO)N1C[C@H](C)[C@H](CN(C)C(=O)Nc2cccc3ccccc23)Oc2ncc(C#Cc3ccccc3)cc2C1=O | 122% (active)
18 | COc1ccc(-c2ccc3c(c2)[C@@H]2[C@@H](CCN2S(=O)(=O)c2ccccc2F)[C@H](CO)N3)cc1 | 36.8%
19 | CCCC#Cc1ccc([C@H]2[C@H](CO)N3CCCCN(S(=O)(=O)CC)C[C@@H]23)cc1 | 47.8%
20 | COc1ccc(C#Cc2ccc3c(c2)O[C@@H](CN(C)C(=O)Nc2cccc(OC)c2)[C@H](C)CN([C@H](C)CO)S3(=O)=O)cc1 | 73.3%
21 | CO[C@@H]1CC[C@H]2CCOc3c(C#N)cccc3C(=O)N(C)C[C@@H](OC)[C@H](C)C(=O)N(C)C[C@@H]1O2 | 20.8%
22 | COc1cccc(S(=O)(=O)N2C[C@H](O)COC[C@H]3O[C@@H](CC(=O)N4CCN(c5ccccc5)CC4)CC[C@@H]32)c1 | 12.2%
23 | C[C@@H]1CN([C@@H](C)CO)C(=O)c2c(c3ccccc3n2C)-c2ccccc2CO[C@@H]1CN(C)S(=O)(=O)c1ccc(F)cc1 | -18%
24 | C/C=C/c1ccc([C@H]2[C@@H](CNC(=O)NC(C)C)N(C(=O)C3CCC3)[C@H]2CO)cc1 | 7.28%
25 | Cc1ccccc1-c1ccc2c(c1)O[C@H](CN(C)C)[C@H](C)CN([C@@H](C)CO)S2(=O)=O | 15.2%
26 | Cc1noc(C)c1S(=O)(=O)N(C)C[C@H]1Oc2ccc(N(C)C)cc2CC(=O)N([C@H](C)CO)C[C@@H]1C | 97.3% (active)
27 | CN(C)CC(=O)N1CCCCN2[C@@H](CO)[C@H](c3ccc(-c4cccnc4)cc3)[C@@H]2C1 | 73.9%

Row | SMILES | inhibition
28 | CC(C)CC#Cc1ccc2c(c1)O[C@@H](CN(C)C(=O)Nc1ccccc1F)[C@@H](C)CN([C@@H](C)CO)S2(=O)=O | 83.3%
29 | Cc1ccc(S(=O)(=O)N(C)C[C@H]2OCCCC[C@@H](C)Oc3ccc(NS(C)(=O)=O)cc3C(=O)N([C@H](C)CO)C[C@@H]2C)cc1 | -8.39%
30 | CCCC#Cc1ccc2c(c1)O[C@@H](CN(C)C(=O)CC)[C@H](C)CN([C@H](C)CO)S2(=O)=O | 68.6%
31 | COc1ccccc1S(=O)(=O)N[C@@H]1CC[C@H](CC(=O)N2CCOCC2)O[C@@H]1CO | 16.9%
32 | O=C(Nc1cc(F)ccc1F)N1CCCCN2[C@H](CO)[C@@H](c3ccc(-c4cccnc4)cc3)[C@@H]2C1 | 69.1%
33 | O=C(Nc1ccccc1)N1CCCCN2[C@H](CO)[C@@H](c3ccc(C#Cc4ccccn4)cc3)[C@H]2C1 | 108% (active)
34 | Cc1cc(C(=O)Nc2ccc3c(c2)C(=O)N(C)[C@@H]2CC[C@H](CC(=O)NC4CCCC4)O[C@@H]2CO3)no1 | -62.2%
35 | COc1ccc(S(=O)(=O)Nc2ccc3c(c2)C(=O)N([C@H](C)CO)C[C@H](C)[C@@H](CN(C)C)OCCCC[C@H](C)O3)cc1 | 17.4% and 81.8%
36 | C/C=C/c1ccc2c(c1)O[C@H](CN(C)C(=O)Nc1ccccc1)[C@H](C)CN([C@@H](C)CO)S2(=O)=O | 45.2%
37 | COc1ccc(CNC(=O)C[C@H]2C[C@H]3c4cc(NS(C)(=O)=O)ccc4O[C@H]3[C@@H](CO)O2)cc1 | -53%
38 | C[C@@H]1CN([C@@H](C)CO)C(=O)c2cc(C#CC3CCCCC3)cnc2O[C@@H]1CN(C)Cc1cncnc1 | 53.7%
39 | C[C@@H]1CCCCO[C@H](CN(C)C)[C@H](C)CN([C@@H](C)CO)C(=O)c2cc(NC(=O)Cc3ccccc3)ccc2O1 | -33.2%
40 | CCN(C[C@H]1[C@H](c2ccccc2)[C@H](CO)N1C(=O)C1CC1)C(=O)NC1CCCC1 | 96.5% (active)
41 | C[C@@H]1CCCCO[C@@H](CN(C)S(C)(=O)=O)[C@H](C)CN([C@@H](C)CO)C(=O)c2cc(NS(=O)(=O)c3ccc(F)cc3)ccc2O1 | -87.8%
42 | CCC(=O)Nc1ccc2c(c1)C(=O)N(C)[C@@H]1CC[C@H](CC(=O)NCCc3ccncc3)O[C@@H]1CO2 | 64.6%
43 | COc1ccccc1NC(=O)N1CCCCN2[C@@H](CO)[C@@H](c3ccc(C#Cc4ccccc4)cc3)[C@@H]2C1 | 94.4%
44 | N#C[C@H]1N[C@H](CO)[C@@H]1c1ccc(C#Cc2ccccc2F)cc1 | 24.3%
45 | O=C(Cc1ccccn1)N[C@H]1CC[C@@H](CC(=O)N2CCCCC2)O[C@@H]1CO | -26%
46 | COc1cccc(S(=O)(=O)N[C@@H]2CC[C@H](CCNC(=O)Cc3ccncc3)O[C@@H]2CO)c1 | -52.5%
47 | C[C@@H]1CN([C@H](C)CO)C(=O)c2cc(NS(=O)(=O)c3ccccc3)ccc2O[C@@H](C)CCCCO[C@@H]1CN(C)C(=O)CCC(F)(F)F | -2.2%
48 | C[C@@H]1CCCCO[C@@H](CN(C)CC2CC2)[C@H](C)CN([C@H](C)CO)C(=O)c2cc(NC(=O)C3CCCCC3)ccc2O1 | 102% (active)
49 | N#C[C@H]1[C@@H](c2ccc(C#CC3CCCC3)cc2)[C@H](CO)N1C(=O)Nc1ccc(F)cc1 | 92.8%
50 | OC[C@@H]1[C@@H](c2ccc(-c3ccccc3F)cc2)[C@@H]2CN(Cc3cncnc3)CCCCN12 | 74.2%
51 | CC(=O)N1[C@@H](CO)[C@H](c2ccccc2)[C@@H]1CN(C)C(=O)CN1CCOCC1 | 50.9%
52 | COc1ccc(NC(=O)Nc2ccc3c(c2)C(=O)N([C@H](C)CO)C[C@H](C)[C@@H](CN(C)C(=O)Nc2ccc(OC)cc2)OCCCC[C@H](C)O3)cc1 | -4.89%
53 | Cc1noc(C)c1NC(=O)N(C)C[C@H]1OCCCC[C@H](C)Oc2ccc(NC(=O)Nc3ccccc3)cc2C(=O)N([C@H](C)CO)C[C@@H]1C | -11.2%
54 | CC=Cc1ccc2n(c1=O)C[C@H]1[C@H](CO)[C@@H](C(=O)NCC3CC3)N(Cc3nccs3)[C@@H]21 (mixture of isomers) | -71.1%
